Test results: PubChem BioAssay (Tox21)
Values joined by “and” are separate entries in the source; they are usually repeats but may differ in a detail not shown here. Equal entries are not always repeated. Records with an inconclusive call do not appear. Where a call stands in place of a potency, no number is given. Values without a mark were called inactive. Active and inactive are the calls of the source. Calls come from the whole dose curve; as a rule, active = well fitted curve in the direction sought with a large enough effect in the repeat runs; inconclusive = weak or mixed curves; inactive = no such curve, though single readings can be large; an effect the other way counts as inactive or inconclusive.

Tests used:
[1] = A CellTox Green Cytotoxicity Assay to monitor cytotoxicity in HEK293 cells - 8 hour (AID 1224884); note: nearly all actives have a fitted effect of over 35% in size
In short: (§1)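 Each value comes from one timepoint of a single continuous run in which HEK293 cells with CellTox Green were exposed to compound for up to 40 h at 37 C, dye fluorescence rising with cell death.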

[2] = qHTS RealTime-Glo MT Cell Viability Assay in HepG2 cells - 16 hour (AID 1224885); note: nearly all actives have a fitted effect of over 50% in size
In short: (§2)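 Viability was tracked continuously by NanoLuc luminescence from prosubstrate reduced by living HepG2 cells, at successive time points over 40 h of compound exposure. Cells with reagent were preincubated 5 h at 37 °C before compound addition.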

[3] = qHTS RealTime-Glo MT Cell Viability Assay in HEK293 cells - 24 hour (AID 1224886); note: nearly all actives have a fitted effect of over 50% in size; note: potency is the fitted concentration of half-maximal effect; for activity change, negative = cytotoxicity: top concentration of the series differs between compounds
In short: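 Viability tracked continuously by luminescence as live cells reduce a prosubstrate for NanoLuc; HEK293 cells preincubated 5 h, compound-treated at 37 C, and read at 0, 8, 16, 24, 32 and 40 h.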

[4] = qHTS RealTime-Glo MT Cell Viability Assay in HEK293 cells - 8 hour (AID 1224887); note: top concentration of the series differs between compounds; nearly all actives have a fitted effect of over 50% in size
In short: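 qHTS format; HEK293 cells with NanoLuc/prosubstrate reagent, 37 C/5% CO2 for 5 h pre-dosing; compounds 23 nL in DMSO; luminescence at each time point reflects viable cells.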

[5] = A CellTox Green Cytotoxicity Assay to monitor cytotoxicity in HEK293 cells - 16 hour (AID 1224888); note: nearly all actives have a fitted effect of over 35% in size
In short: as §1

[6] = qHTS RealTime-Glo MT Cell Viability Assay in HepG2 cells - 0 hour (AID 1224889); note: nearly all actives have a fitted effect of over 50% in size; note: potency is the fitted concentration of half-maximal effect
In short: as §2

[7] = A CellTox Green Cytotoxicity Assay to monitor cytotoxicity in HepG2 cells - 8 hour (AID 1224890); note: nearly all actives have a fitted effect of over 45% in size
In short: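 Continuous culture of HepG2 cells with a membrane-impermeant DNA dye; rising fluorescence marks dead cells. Compound exposure lasted up to 40 h at 37 C, with reads every 8 h from 0 h.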

[8] = qHTS assay to identify small molecule antagonists of the estrogen receptor alpha (ER-alpha) signaling pathway using the BG1 cell line in the presence of 0.1 nM 17-beta-estradiol - cell viability counter screen (AID 1259241); note: nearly all actives have a fitted effect of over 40% in size
In short: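 Following 5 days in phenol red-free medium with charcoal-stripped serum, VM7Luc4E2 cells received test compounds alongside 0.1 nM 17beta-estradiol (final) at 37C for 22 hr. Live cells were then quantified via protease-substrate fluorescence.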

[9] = qHTS assay to identify small molecule antagonists of the androgen receptor (AR) signaling pathway using the MDA cell line in the presence of 0.5 nM R1881 - cell viability counter screen (AID 1259242); note: nearly all actives have a fitted effect of over 45% in size
In short: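 Fluorescence from CellTiter-Fluor, which reports protease activity of live cells, was read 30 min after reagent addition to MDA-kb2 cells that had been incubated 16 hr with compound and 0.5 nM R1881.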

[10] = molecular target: Androgen receptor (Homo sapiens) (UniProt P10275); assay: qHTS assay to identify small molecule antagonists of the androgen receptor (AR) signaling pathway using the MDA cell line in the presence of 0.5 nM R1881 (AID 1259243); note: nearly all actives have a fitted effect of over 50% in size
Chain of Androgen receptor (Homo sapiens) (P10275 whole entry, looked up): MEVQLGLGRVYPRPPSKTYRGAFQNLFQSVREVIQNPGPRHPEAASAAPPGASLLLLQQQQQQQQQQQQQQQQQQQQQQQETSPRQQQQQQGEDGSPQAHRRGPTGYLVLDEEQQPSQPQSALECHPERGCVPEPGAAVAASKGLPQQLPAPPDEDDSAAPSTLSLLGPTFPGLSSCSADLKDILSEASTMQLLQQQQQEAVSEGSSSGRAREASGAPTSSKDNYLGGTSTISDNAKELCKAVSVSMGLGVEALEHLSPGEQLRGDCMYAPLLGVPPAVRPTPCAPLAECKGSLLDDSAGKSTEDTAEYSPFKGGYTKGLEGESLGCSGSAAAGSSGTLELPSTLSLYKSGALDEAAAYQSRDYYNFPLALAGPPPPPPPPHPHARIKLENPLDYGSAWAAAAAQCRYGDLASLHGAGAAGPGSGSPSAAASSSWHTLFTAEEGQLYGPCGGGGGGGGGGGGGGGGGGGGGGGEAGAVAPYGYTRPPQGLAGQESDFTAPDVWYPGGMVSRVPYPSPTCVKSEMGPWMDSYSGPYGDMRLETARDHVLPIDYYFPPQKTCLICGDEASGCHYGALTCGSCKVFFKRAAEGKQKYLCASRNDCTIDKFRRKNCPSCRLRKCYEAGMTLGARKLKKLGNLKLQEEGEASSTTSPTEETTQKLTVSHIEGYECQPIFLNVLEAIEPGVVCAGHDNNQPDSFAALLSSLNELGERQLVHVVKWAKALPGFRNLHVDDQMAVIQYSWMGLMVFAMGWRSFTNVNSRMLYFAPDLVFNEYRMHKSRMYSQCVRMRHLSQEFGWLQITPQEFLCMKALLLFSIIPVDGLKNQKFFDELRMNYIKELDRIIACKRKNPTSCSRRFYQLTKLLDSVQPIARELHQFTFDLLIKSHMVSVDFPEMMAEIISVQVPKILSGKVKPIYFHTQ
In short: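 Inhibition of R1881 (0.5 nM final) induced reporter signal was measured in human MDA-kb2 cells; note the MMTV promoter also responds to GR. Exposure lasted 16 hr at 37C.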

SMILES | outcome [1] | outcome [2] | Potency [3] | Potency [4] | outcome [5] | Potency [6] | Potency [7] | activity change, negative = cytotoxicity [3] | activity change, negative = cytotoxicity [4] | Potency [8] | outcome [9] | Potency [10]
CCCCCCCCC/C=C/CC1CC(=O)OC1=O (centres undefined) | inactive | inactive | inactive | inactive | inactive | inactive | inactive | – | – | – | – | –
NNc1nncc2ccccc12 | inactive | inactive | – | – | inactive | – | – | 2.63% [at 15.8 µM] | 1.02% [at 15.8 µM] | – | – | –
CCCCCC/C(C=O)=C\c1ccccc1 | inactive | inactive | inactive | inactive | inactive | inactive | inactive | – | – | inactive | – | –
Cc1cc(C)c(C)cc1C | inactive | inactive | inactive | inactive | inactive | inactive | inactive | – | – | – | inactive | –
CC1=CC(=O)NS(=O)(=O)O1 | inactive | inactive | inactive | inactive | inactive | inactive | inactive | – | – | inactive | inactive | –
O=C(O)CCCC[C@@H]1SC[C@@H]2NC(=O)N[C@@H]21 | inactive | inactive | inactive | inactive | inactive | inactive | inactive | – | – | inactive | inactive | –
O=C(Oc1ccccc1)c1ccccc1 | inactive | inactive | inactive | inactive | inactive | inactive | inactive | – | – | inactive | – | –
c1ccc(OCCOc2ccccc2)cc1 | inactive | inactive | inactive | inactive | inactive | inactive | inactive | – | – | inactive | inactive | –
COc1ccc2cc([C@H](C)C(=O)O)ccc2c1 | inactive | inactive | inactive | inactive | inactive | inactive | inactive | – | – | inactive | – | –
CC(=O)Nc1cccc(O)c1 | inactive | inactive | inactive | inactive | inactive | inactive | inactive | – | – | – | – | –
O=C(O)c1cc(=O)c2c(OCC(O)COc3cccc4oc(C(=O)O)cc(=O)c34)cccc2o1 | inactive | inactive | inactive | inactive | inactive | inactive | inactive | – | – | inactive | inactive | –
COS(C)(=O)=O | inactive | inactive | inactive | inactive | inactive | inactive | inactive | – | – | – | inactive | –
O=C1CCC(N2C(=O)c3ccccc3C2=O)C(=O)N1 (centres undefined) | inactive | inactive | inactive | inactive | inactive | inactive | inactive | – | – | – | inactive | –
CC1=CCC2CC1C2(C)C (centres undefined) | inactive | inactive | inactive | inactive | inactive | inactive | inactive | – | – | – | inactive | –
CC(O)COCC(C)O (centres undefined) | inactive | inactive | inactive | inactive | inactive | inactive | inactive | – | – | – | inactive | –
OCCOCCN1CCN(C2=Nc3ccccc3Sc3ccccc32)CC1 | inactive | inactive | inactive | inactive | inactive | inactive | inactive | – | – | – | – | –
CN(C)CCC(c1ccc(Cl)cc1)c1ccccn1 (centres undefined) | inactive | inactive | inactive | inactive | inactive | inactive | – | – | – | inactive | – | –
CCCCCCCCCCCCS | inactive | inactive | inactive | inactive | inactive | inactive | – | – | – | – | – | –
O=c1[nH]c(=O)n([C@H]2C[C@H](O)[C@@H](CO)O2)cc1Br | inactive | inactive | inactive | inactive | inactive | inactive | – | – | – | inactive | – | –
CC[C@H](C)C(=O)O[C@H]1C[C@@H](C)C=C2C=C[C@H](C)[C@H](CC[C@@H]3C[C@@H](O)CC(=O)O3)[C@H]21 | inactive | inactive | inactive | inactive | inactive | inactive | inactive | – | – | – | inactive | –
CC(=O)CC(=O)Nc1ccccc1 | inactive | inactive | inactive | inactive | inactive | inactive | inactive | – | – | – | inactive | –
OCC(CO)(CBr)CBr | inactive | inactive | inactive | inactive | inactive | inactive | inactive | – | – | inactive | – | –
CC(=O)Nc1ccccc1 | inactive | inactive | inactive | inactive | inactive | inactive | – | – | – | – | – | –
CC(=O)CC(=O)Nc1ccccc1C | inactive | inactive | inactive | inactive | inactive | inactive | inactive | – | – | inactive | – | –
CCCCC(CC)COC(=O)CCCCC(=O)OCC(CC)CCCC (centres undefined) | inactive | inactive | inactive | inactive | inactive | inactive | inactive | – | – | – | inactive | –
OCc1cccnc1 | inactive | inactive | inactive | inactive | inactive | inactive | inactive | – | – | inactive | – | –
O=c1[nH]c(=O)n([C@H]2CCCO2)cc1F | inactive | inactive | inactive | inactive | inactive | inactive | inactive | – | – | inactive | inactive | –

SMILES | outcome [1] | outcome [2] | Potency [3] | Potency [4] | outcome [5] | Potency [6] | Potency [7] | activity change, negative = cytotoxicity [3] | activity change, negative = cytotoxicity [4] | Potency [8] | outcome [9] | Potency [10]
Nc1cc([N+](=O)[O-])ccc1O | inactive | inactive | inactive | inactive | inactive | inactive | inactive | – | – | – | – | inactive
C[C@H]1C[C@@H]2[C@H]([C@@H](O)C[C@@]3(C)[C@H]2CC[C@]3(O)C(=O)CO)[C@@]2(C)C=CC(=O)C=C12 | inactive | inactive | inactive | inactive | inactive | 871 nM (active) and 1.9 µM (active) | inactive | – | – | inactive | inactive | inactive
O=C(O)c1ccc(C(=O)O)cc1 | inactive | inactive | inactive | inactive | inactive | inactive | inactive | – | – | inactive | inactive | –
CCCCC(CC)COC(=O)CS (centres undefined) | inactive | inactive | inactive | inactive | inactive | inactive | inactive | – | – | inactive | – | –
O=C(O)c1ccc2c(c1)C(=O)OC2=O | inactive | inactive | inactive | inactive | inactive | inactive | inactive | – | – | inactive | – | inactive
COc1ccc(NC(C)=O)cc1N | inactive | inactive | inactive | inactive | inactive | inactive | inactive | – | – | inactive | inactive | –
ON=C1CCCCC1 | inactive | inactive | inactive | inactive | inactive | inactive | – | – | – | inactive | – | –
CCCCCC(N)=O | inactive | inactive | inactive | inactive | inactive | inactive | inactive | – | – | inactive | – | –
CCCCOC(=O)COc1ccc(Cl)cc1Cl | inactive | inactive | inactive | inactive | inactive | inactive | inactive | – | – | inactive | inactive | –
Nc1ccccc1[N+](=O)[O-] | inactive | inactive | inactive | inactive | inactive | inactive | inactive | – | – | inactive | inactive | –
O=c1[nH]nnc2ccccc12 | inactive | inactive | inactive | inactive | inactive | inactive | inactive | – | – | inactive | inactive | –
CC(=O)OCC(=O)[C@@]12N=C(C)O[C@@H]1C[C@H]1[C@@H]3CCC4=CC(=O)C=C[C@]4(C)[C@H]3[C@@H](O)C[C@@]12C | inactive | inactive | inactive | inactive | inactive | inactive | – | – | – | – | inactive | –
Fc1ccc(Br)cc1 | inactive | inactive | inactive | inactive | inactive | – | inactive | – | – | inactive | inactive | –
C=C(C)C(=O)Nc1ccc(Cl)c(Cl)c1 | inactive | inactive | 19.7 µM (active) and 21.8 µM (active) | – | inactive | inactive | inactive | – | – | inactive | – | –
CCc1ccc(CCOc2ccc(CC3SC(=O)NC3=O)cc2)nc1 (centres undefined) | inactive | inactive | inactive | inactive | inactive | – | inactive | – | – | inactive | inactive | –
CC(C)CC(=O)CC(C)C | inactive | – | inactive | inactive | inactive | inactive | inactive | – | – | – | – | –
CCCCCCCCCCCCCCO | inactive | inactive | inactive | inactive | inactive | inactive | – | – | – | inactive | inactive | –
COc1ccc(Nc2ccccc2)c(C)c1 | inactive | inactive | inactive | inactive | inactive | – | inactive | – | – | – | – | –
CCCCCCCC(=O)OC | inactive | inactive | inactive | inactive | inactive | – | – | – | – | inactive | – | –
CC1=C(C)S(=O)(=O)CCS1(=O)=O | inactive | inactive | inactive | inactive | inactive | – | – | – | – | inactive | inactive | –
CC(C)c1ccc(S(=O)(=O)O)cc1 | inactive | inactive | inactive | inactive | inactive | inactive | – | – | – | inactive | inactive | –
CC1CCC(C(C)C)C(O)C1 (centres undefined) | inactive | inactive | inactive | inactive | inactive | inactive | – | – | – | inactive | inactive | inactive
CCCCCC1=CCCC1=O | inactive | inactive | inactive | inactive | inactive | inactive | – | – | – | – | inactive | –
CCCCN(CCCC)CCCC | inactive | inactive | inactive | inactive | inactive | – | – | – | – | inactive | inactive | –
O=C(CC(C(=O)OC1CCCCC1)S(=O)(=O)O)OC1CCCCC1 (centres undefined) | inactive | inactive | inactive | inactive | inactive | – | inactive | – | – | – | – | –
C=CCNC(N)=S | inactive | inactive | inactive | inactive | inactive | inactive | – | – | – | – | inactive | –
Cc1ccc(S(N)(=O)=O)cc1 | inactive | inactive | inactive | inactive | inactive | – | inactive | – | – | inactive | inactive | –
